In PubChem BioAssay AID2149 (The Scripps Research Institute Molecular Screening Center, 2009) one finds inhibition data, which are given here for 60 molecules.

The structures appear in SMILES notation. Hit rate of the full screen: of about 2,400 compounds, about 1,800 (75%) were called active.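 The calls were made as follows: active = inhibition above the primary screen limit, the mean inhibition of all tested compounds plus 3 SD (cut at about 25% in these data); inactive = the rest.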 The set was probably picked from earlier hits. Only a sample is shown.

In general, inhibition refers to the change of the read-out against control, counted positive when it falls.

The assay relates to tRNA 2'-phosphotransferase TPT1 [Candida albicans SC5314]. Nature of the assay: Candida albicans TPT1 inhibitors, confirmation, biochemical, fluorescence polarization, triplicate (AID 2149). The note with it: recombinant caTPT1, fluorescence polarization, RNase T1 coupled; at 5 µM; hits give high values.
As to `CCOC(=O)c1c(NC(=S)Nc2ccccc2)sc2c1CCN(C)C2`, the inhibition was 42.8% (active).

As for `COc1cc2c(cc1O)[C@H](Cc1ccc(Oc3cc(C[C@@H]4NCCc5cc(OC)c(O)cc54)ccc3O)cc1)NCC2`, the inhibition is 33.8% (active).

In the case of `N#C/C(=C/c1ccc(N2CCCCC2)o1)C(=O)NCCc1c[nH]c2ccccc12`, the inhibition was 191% (active).

Consider `COc1ccccc1/C=N/Nc1nc(C)c(C(C)=O)s1`, for which the inhibition was 33.1% (active).

As for `CCN(CC)c1ccc(/C=N/Nc2nc(C)cc(C)n2)c(O)c1`, the inhibition was 34% (active). `CCOC(=O)c1c(CC(C)C)csc1/N=C/C1=C(O)CCCC1=O`: the inhibition is 11.9% (inactive).

As for `Cc1ccc(Nc2nc(Cl)c(C=O)s2)cc1`, the inhibition was 67.3% (active). Turning to `CN1/C(=c2/s/c(=C3/C(=O)N(c4ccccc4)NC3=Nc3ccccc3)n(C)c2=O)C(C)(C)c2ccccc21`, the inhibition was 81% (active). As to `O=C(O)C(c1ccccc1)N1C(=O)/C(=C\c2ccc(-c3cccc(Cl)c3)o2)SC1=S` (stereo not given), the inhibition is 151% (active). On to `CCOc1nnc(C)c2c(C)n(-c3cccc(Cl)c3)nc12`, for which the inhibition is 76.5% (active). Consider `O=C(N/N=C/c1sc(N2CCCCC2)nc1-c1cccs1)c1cccnc1`, for which the inhibition was 44.1% (active). As for `CCCCCCc1cc2cc(-c3nnc(-c4ccccc4)o3)c(=O)oc2cc1O`, the inhibition is 117% (active). Turning to `O=C(NNc1c2ccccc2nc2ccccc12)c1cc2ccccc2cc1O`, the inhibition was 38.5% (active). As to `CCN(CC)C(=O)CSC(Nc1cccc(F)c1)=C(C#N)C#N`, the inhibition was 46.5% (active). As for `CCCOc1ccc(Cn2c(O)cc(=O)[nH]c2=O)cc1`, the inhibition was 22.1% (inactive). On to `O=C(/C=C/c1ccc(N2CCOCC2)cc1)c1ccccc1`, for which the inhibition is 84.6% (active). Regarding `CCn1c(/C=C/c2ccc([N+](=O)[O-])o2)nc2ccccc2c1=O`, the inhibition was 36.7% (active). Consider `Fc1ccc2nc(Nc3nc4c(s3)CCCC4)sc2c1`, for which the inhibition was 28.4% (active). On to `CN1C(=O)/C(=C/C=C2\SCCN2C)OC1=S`, for which the inhibition was 172% (active).

`CC[n+]1cc(C)ccc1/C=C/c1ccc(N(C)C)cc1`: the inhibition is 42.1% (active). Regarding `Cc1cc(O)c(C(=O)/C=C/c2c(F)c(F)c(F)c(F)c2F)c(=O)o1`, the inhibition is 63.4% (active). On to `CN(c1ccccc1)c1ccc(/C=c2\s/c(=C(/C#N)C(=O)C(C)(C)C)n(Cc3ccco3)c2=O)cc1`, for which the inhibition is 127% (active).

Regarding `O=[N+]([O-])c1ccc(N/N=C/c2ccccc2)cc1`, the inhibition was 41.6% (active). The value for `Cc1ccc(-n2c(C)cc(/C=N/Nc3ccc([N+](=O)[O-])cn3)c2C)c(C)c1` was 60.9% (active); that for `COc1cc(/C=C2/SC(=S)N(Cc3ccccc3)C2=O)cc(OC)c1O` was 98.5% (active); that for `COc1cc(/C=C(\C#N)c2nc3c(s2)CC(C)CC3)ccc1O` (stereo not given) was 130% (active).

For the molecule `NC(=O)c1c(Nc2nc3c(F)cccc3s2)sc2c1CCCC2`, the inhibition was 92.7% (active).

Consider `CCOc1ccc(/C=C2\SC(=S)N(NC(=O)c3ccncc3)C2=O)cc1OC`, for which the inhibition is 51.7% (active). Regarding `CCOC(=O)/C(C#N)=C/c1ccc(N2CCN(Cc3ccccc3)CC2)cc1`, the inhibition was 81.9% (active). Turning to `COc1cc(/C=C2/C(=O)NN(c3cccc(Cl)c3)C2=O)cc(Br)c1O`, the inhibition is 153% (active). On to `CC(=O)n1c(C=Nc2ccccc2)c(O)c2ccccc21`, for which the inhibition is 73.1% (active). In the case of `Cc1nc2ccccc2nc(=O)c1NNc1ccc([N+](=O)[O-])cc1`, the inhibition was 35.8% (active). For the molecule `Cc1cccc(COc2ccccc2/C=N/Nc2ccc([N+](=O)[O-])cc2)c1`, the inhibition was 90.6% (active).

Regarding `Cc1cc(C)c(/C=C2\C(=O)Nc3ccccc32)[nH]1`, the inhibition was 113% (active).

For `Cc1ccc(CC2S/C(=C(/C#N)C(=O)N3CCOCC3)N(c3ccccc3)C2=O)cc1` (stereo not given), the inhibition is 9.14% (inactive). As for `CC(C)(C)c1ccc(/C=C2\Oc3c(ccc(O)c3CN3CCN(CCO)CC3)C2=O)cc1`, the inhibition was 37.2% (active). `N#C/C(=C(/O)COC(=O)COc1ccc(Cl)cc1)c1nc2ccccc2[nH]1`: the inhibition was 40.6% (active).

On to `Cc1ccc(Nc2ccccc2N)cc1`, for which the inhibition was 25.8% (active). The value for `O=C1NC(=O)C2C1C(c1ccc([N+](=O)[O-])cc1)=NN2Cc1ccccc1` (stereo not given) was 33.2% (active); that for `CC1CCN(C(=O)c2ccc3c(c2)NC(=O)CN3)CC1` was 39.9% (active); that for `C=CCC1=C/C(=C\c2c(N)n3nc(CC(=O)N4CCOCC4)sc3nc2=O)C=C(OC)C1=O` was 104% (active). In the case of `Cc1cccn2c(=O)c(/C=C3\SC(=S)N(CC(C)C)C3=O)c(NCCCOC(C)C)nc12`, the inhibition is 119% (active). Turning to `COc1cc(/C=C(\C#N)c2nc3ccccc3[nH]2)ccc1O`, the inhibition is 112% (active). On to `N#CC1=C(N)Oc2c(sc3ccccc23)C1c1ccco1` (stereo not given), for which the inhibition was 78.6% (active). Regarding `O=C(Nc1ccc(S(=O)(=O)Nc2nccs2)cc1)c1cc(-c2ccncc2)nc2ccccc12`, the inhibition was 49.1% (active). As to `Cc1cccc2cc3c(N)c(C(=O)N4CCCc5ccccc54)sc3nc12`, the inhibition is 51.9% (active). For the molecule `CCC(c1nnnn1Cc1ccco1)N(Cc1cc2cc(OC)ccc2[nH]c1=O)C1CCCCC1` (stereo not given), the inhibition is 13.7% (inactive). The same measure for `Nc1nonc1-n1nnc(C(=O)N/N=C/c2cc(Br)ccc2O)c1CSC1=NCCS1`: 37.7% (active); for `N#C/C(=C\c1ccc(N2CCOCC2)o1)C(=O)N1CCOCC1`: 170% (active); for `CCOc1cc(/C=C(\C#N)c2nc(-c3cccs3)c(NC(C)=O)s2)ccc1O`: 90.5% (active). Turning to `Cc1c(CC(=O)N2CCN(C(=O)C3COc4ccccc4O3)CC2)c(=O)oc2c(O)c(O)ccc12` (stereo not given), the inhibition was 7.54% (inactive). For `O=S(=O)(O)Oc1c[nH]c2ccccc12`, the inhibition is 35.9% (active). The same measure for `CCN(CC)c1ccc2cc(C(N)=O)/c(=N\NC(=O)c3ccncc3)oc2c1`: 139% (active). `O=C(Cc1nc2ccccc2[nH]c1=O)c1ccc(Cl)cc1`: the inhibition was 57.8% (active). `CCOc1ccc2nc(/N=C/c3nc(-c4ccccc4)oc3O)sc2c1`: the inhibition is 58.6% (active). Consider `CCC(=C/c1sc2ccc3ccccc3c2[n+]1C)/C=C1\Sc2ccc3ccccc3c2N1C`, for which the inhibition was 84.5% (active). For the molecule `COc1cc(N2CCCC2)c(OC)cc1/C=C(/C#N)c1cccc(Br)c1`, the inhibition is 68.1% (active).

In the case of `CN(C)c1ccc(/C=C2\NC(=S)N(Cc3ccccc3)C2=O)cc1`, the inhibition was 160% (active).

As for `COc1ccc(N=C(C)c2sc3ccccc3c2O)cc1`, the inhibition was 70.2% (active). For `Cn1c2ccccc2c2cc(/C=C(\NC(=O)c3ccccc3)C(=O)NCC(=O)O)ccc21`, the inhibition is 80.3% (active).
